Results taken from ChEMBL document CHEMBL1961873, “Compounds: GSK PKIS; Assays: Nanosyn kinase panel” (2012).

Tests used:
[1] = target: Sphingosine kinase 1 (Homo sapiens) (UniProt Q9NYA1); details: at 1 µM;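 also: mean SPHK1 inhibition value reported from the GSK PKIS kinase panel screen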
[2] = target: T1, Sphingosine kinase 2 (Homo sapiens) (UniProt Q9NRA0); details: at 0.1 µM
T1 sequence (whole entry): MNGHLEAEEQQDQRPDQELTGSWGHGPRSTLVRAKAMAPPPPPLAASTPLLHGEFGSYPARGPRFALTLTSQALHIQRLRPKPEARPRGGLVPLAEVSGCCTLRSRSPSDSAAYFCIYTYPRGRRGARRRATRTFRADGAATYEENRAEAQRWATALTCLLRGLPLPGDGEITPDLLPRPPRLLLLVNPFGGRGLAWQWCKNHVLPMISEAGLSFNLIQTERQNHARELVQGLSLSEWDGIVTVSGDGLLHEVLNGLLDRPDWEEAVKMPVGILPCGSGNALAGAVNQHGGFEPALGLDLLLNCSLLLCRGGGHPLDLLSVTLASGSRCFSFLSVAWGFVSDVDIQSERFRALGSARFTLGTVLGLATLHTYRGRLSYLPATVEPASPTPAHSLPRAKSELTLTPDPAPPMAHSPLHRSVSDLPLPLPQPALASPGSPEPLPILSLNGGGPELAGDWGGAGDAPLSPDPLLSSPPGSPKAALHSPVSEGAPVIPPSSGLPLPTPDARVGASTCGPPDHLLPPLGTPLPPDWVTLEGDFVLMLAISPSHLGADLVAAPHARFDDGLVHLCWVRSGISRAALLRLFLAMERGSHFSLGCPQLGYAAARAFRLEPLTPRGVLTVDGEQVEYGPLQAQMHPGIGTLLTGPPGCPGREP

[3] = target: T1, Sphingosine kinase 2 (Homo sapiens); details: at 1 µM
[4] = target: Casein kinase II subunit alpha (Homo sapiens) (UniProt P68400); details: at 0.1 µM
[5] = target: Casein kinase II subunit alpha (Homo sapiens) (UniProt P68400); details: at 1 µM
[6] = target: T2, Inhibitor of nuclear factor kappa-B kinase subunit alpha (Homo sapiens) (UniProt O15111); details: at 0.1 µM
T2 sequence (whole entry): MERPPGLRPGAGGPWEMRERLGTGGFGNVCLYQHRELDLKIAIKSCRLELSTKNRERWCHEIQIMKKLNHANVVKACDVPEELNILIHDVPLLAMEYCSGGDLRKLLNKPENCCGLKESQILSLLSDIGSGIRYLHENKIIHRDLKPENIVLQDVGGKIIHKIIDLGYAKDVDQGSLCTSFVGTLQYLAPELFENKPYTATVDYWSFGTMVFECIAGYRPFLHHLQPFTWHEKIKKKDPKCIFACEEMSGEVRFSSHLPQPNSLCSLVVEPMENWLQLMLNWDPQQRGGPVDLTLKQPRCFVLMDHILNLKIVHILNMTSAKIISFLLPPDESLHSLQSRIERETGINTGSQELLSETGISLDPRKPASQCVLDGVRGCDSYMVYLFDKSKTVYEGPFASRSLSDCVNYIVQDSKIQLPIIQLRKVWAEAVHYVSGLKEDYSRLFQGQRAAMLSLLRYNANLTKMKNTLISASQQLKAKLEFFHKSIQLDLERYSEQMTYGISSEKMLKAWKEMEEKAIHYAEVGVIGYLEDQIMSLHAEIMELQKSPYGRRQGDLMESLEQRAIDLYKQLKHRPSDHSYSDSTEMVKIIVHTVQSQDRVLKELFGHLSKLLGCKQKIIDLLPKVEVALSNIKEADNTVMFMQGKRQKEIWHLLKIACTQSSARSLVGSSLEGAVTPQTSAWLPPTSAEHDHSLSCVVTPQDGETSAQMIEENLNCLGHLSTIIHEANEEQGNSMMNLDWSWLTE

[7] = target: T2, Inhibitor of nuclear factor kappa-B kinase subunit alpha (Homo sapiens); details: at 1 µM
[8] = target: T3, Inhibitor of nuclear factor kappa-B kinase subunit beta (Homo sapiens) (UniProt O14920); details: at 0.1 µM
T3 sequence (whole entry): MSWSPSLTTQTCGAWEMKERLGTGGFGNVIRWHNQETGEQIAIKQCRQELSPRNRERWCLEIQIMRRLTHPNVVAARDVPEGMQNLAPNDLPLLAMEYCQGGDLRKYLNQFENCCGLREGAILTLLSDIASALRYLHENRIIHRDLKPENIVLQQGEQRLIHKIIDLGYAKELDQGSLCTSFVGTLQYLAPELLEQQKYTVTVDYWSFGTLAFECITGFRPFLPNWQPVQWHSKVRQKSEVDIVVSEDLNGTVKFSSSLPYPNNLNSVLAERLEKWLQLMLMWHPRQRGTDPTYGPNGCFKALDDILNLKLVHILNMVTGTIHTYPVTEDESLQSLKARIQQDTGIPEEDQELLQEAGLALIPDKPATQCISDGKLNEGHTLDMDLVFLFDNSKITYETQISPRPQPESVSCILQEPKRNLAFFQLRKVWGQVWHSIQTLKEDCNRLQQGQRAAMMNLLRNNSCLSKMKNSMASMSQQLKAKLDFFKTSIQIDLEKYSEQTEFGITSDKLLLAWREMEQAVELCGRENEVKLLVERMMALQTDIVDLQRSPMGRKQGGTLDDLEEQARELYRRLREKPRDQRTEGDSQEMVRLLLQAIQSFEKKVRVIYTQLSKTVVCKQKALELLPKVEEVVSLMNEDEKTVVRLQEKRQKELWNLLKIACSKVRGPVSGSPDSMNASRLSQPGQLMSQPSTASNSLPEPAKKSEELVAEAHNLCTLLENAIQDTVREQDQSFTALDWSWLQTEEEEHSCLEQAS

[9] = target: T3, Inhibitor of nuclear factor kappa-B kinase subunit beta (Homo sapiens); details: at 1 µM
[10] = target: T4, Inhibitor of nuclear factor kappa-B kinase subunit epsilon (Homo sapiens) (UniProt Q14164); details: at 0.1 µM
T4 sequence (whole entry): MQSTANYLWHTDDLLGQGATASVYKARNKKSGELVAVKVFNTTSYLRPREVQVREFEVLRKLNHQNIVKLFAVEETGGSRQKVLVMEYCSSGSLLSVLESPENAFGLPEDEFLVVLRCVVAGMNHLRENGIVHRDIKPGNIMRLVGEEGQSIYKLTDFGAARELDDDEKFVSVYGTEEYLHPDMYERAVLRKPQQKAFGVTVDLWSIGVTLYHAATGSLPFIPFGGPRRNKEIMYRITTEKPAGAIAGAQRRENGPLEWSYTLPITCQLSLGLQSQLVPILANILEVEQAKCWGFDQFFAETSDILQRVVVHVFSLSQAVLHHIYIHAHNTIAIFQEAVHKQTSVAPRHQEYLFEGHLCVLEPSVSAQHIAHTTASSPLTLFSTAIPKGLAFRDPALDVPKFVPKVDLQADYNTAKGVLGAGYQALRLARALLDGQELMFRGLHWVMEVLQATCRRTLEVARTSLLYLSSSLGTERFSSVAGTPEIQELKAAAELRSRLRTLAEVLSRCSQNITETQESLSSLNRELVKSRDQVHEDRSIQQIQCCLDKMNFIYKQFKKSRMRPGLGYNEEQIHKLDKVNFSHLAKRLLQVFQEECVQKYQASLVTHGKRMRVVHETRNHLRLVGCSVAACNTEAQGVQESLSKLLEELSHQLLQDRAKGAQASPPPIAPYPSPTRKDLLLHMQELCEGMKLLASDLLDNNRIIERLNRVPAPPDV

[11] = target: T4, Inhibitor of nuclear factor kappa-B kinase subunit epsilon (Homo sapiens); details: at 1 µM
[12] = target: T5, Serine/threonine-protein kinase Nek1 (Homo sapiens) (UniProt Q96PY6); details: at 0.1 µM
T5 sequence (whole entry): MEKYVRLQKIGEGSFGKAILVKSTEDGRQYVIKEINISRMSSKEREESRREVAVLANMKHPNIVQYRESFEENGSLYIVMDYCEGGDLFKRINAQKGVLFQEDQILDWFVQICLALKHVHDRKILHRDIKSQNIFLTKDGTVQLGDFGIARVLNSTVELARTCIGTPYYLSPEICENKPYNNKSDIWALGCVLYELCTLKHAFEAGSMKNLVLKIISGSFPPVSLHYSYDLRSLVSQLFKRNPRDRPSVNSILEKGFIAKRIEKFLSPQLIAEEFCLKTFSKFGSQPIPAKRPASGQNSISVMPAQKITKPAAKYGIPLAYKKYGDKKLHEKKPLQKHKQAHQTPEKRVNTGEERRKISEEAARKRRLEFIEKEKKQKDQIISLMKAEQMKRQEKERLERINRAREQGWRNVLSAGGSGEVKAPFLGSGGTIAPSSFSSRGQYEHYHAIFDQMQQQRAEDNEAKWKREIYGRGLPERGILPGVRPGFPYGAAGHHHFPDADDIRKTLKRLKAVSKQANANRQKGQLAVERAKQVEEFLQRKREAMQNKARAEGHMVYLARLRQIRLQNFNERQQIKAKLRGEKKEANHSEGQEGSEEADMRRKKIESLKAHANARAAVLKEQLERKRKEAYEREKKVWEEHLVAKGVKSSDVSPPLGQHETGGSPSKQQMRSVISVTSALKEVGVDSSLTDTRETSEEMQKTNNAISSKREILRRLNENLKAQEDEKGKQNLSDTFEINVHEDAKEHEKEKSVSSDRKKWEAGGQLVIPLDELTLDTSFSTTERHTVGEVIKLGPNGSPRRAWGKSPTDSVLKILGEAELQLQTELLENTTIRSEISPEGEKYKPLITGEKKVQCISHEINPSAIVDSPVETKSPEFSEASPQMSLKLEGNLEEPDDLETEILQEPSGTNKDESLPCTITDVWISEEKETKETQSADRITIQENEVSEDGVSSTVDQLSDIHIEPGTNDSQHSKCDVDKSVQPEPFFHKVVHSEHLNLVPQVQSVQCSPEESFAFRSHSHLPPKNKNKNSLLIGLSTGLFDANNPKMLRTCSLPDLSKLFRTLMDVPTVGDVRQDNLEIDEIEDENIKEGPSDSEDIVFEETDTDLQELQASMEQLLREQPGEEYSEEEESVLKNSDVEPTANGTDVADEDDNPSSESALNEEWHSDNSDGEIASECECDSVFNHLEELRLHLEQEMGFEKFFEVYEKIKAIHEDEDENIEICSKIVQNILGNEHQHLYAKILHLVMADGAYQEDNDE

[13] = target: T5, Serine/threonine-protein kinase Nek1 (Homo sapiens); details: at 1 µM
[14] = target: T6, Serine/threonine-protein kinase Nek2 (Homo sapiens) (UniProt P51955); details: at 0.1 µM
T6 sequence (whole entry): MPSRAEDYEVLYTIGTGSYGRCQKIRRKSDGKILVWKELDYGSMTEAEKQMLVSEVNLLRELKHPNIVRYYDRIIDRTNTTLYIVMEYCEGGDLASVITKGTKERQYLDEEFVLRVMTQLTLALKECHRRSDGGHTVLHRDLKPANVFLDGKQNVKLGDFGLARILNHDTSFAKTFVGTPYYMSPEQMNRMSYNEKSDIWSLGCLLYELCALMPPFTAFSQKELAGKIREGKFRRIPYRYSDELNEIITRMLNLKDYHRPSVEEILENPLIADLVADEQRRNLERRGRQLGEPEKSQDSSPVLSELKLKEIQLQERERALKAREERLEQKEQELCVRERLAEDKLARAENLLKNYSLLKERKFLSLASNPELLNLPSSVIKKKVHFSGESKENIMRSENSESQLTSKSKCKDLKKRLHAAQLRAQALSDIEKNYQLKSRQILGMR

[15] = target: T6, Serine/threonine-protein kinase Nek2 (Homo sapiens); details: at 1 µM
[16] = target: Serine/threonine-protein kinase Nek6 (Homo sapiens) (UniProt Q9HC98); details: at 0.1 µM
[17] = target: Serine/threonine-protein kinase Nek6 (Homo sapiens) (UniProt Q9HC98); details: at 1 µM
[18] = target: Serine/threonine-protein kinase Nek7 (Homo sapiens) (UniProt Q8TDX7); details: at 0.1 µM
[19] = target: Serine/threonine-protein kinase Nek7 (Homo sapiens) (UniProt Q8TDX7); details: at 1 µM
[20] = target: T7, Serine/threonine-protein kinase Nek9 (Homo sapiens) (UniProt Q8TD19); details: at 0.1 µM;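 also: reported value is the mean percent inhibition of NEK9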
T7 sequence (whole entry): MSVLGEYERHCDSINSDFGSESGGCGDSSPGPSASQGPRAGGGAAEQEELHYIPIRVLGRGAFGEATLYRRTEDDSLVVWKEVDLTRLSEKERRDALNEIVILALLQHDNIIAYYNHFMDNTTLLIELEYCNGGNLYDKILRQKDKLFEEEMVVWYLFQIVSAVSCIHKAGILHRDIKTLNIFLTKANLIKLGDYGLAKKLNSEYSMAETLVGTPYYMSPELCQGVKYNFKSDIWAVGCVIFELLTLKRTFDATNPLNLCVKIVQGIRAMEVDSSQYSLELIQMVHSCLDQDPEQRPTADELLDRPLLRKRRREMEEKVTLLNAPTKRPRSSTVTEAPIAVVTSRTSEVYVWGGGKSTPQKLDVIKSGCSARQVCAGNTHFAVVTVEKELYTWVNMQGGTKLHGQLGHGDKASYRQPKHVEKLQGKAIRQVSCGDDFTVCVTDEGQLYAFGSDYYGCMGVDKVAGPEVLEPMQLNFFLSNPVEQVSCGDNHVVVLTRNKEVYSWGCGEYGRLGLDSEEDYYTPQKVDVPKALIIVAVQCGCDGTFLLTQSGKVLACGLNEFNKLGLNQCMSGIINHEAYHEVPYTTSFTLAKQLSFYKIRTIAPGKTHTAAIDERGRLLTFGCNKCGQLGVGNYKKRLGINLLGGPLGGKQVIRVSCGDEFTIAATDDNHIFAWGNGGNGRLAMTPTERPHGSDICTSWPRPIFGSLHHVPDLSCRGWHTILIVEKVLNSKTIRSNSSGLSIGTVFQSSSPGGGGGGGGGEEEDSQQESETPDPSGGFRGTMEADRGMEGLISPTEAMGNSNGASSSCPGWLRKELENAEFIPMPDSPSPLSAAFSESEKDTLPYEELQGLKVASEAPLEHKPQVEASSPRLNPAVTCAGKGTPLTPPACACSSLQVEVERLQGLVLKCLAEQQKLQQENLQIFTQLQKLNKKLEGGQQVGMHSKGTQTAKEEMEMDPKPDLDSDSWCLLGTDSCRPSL

Serine/threonine-protein kinase Nek7 (Homo sapiens), sequence (Q8TDX7 whole entry, looked up): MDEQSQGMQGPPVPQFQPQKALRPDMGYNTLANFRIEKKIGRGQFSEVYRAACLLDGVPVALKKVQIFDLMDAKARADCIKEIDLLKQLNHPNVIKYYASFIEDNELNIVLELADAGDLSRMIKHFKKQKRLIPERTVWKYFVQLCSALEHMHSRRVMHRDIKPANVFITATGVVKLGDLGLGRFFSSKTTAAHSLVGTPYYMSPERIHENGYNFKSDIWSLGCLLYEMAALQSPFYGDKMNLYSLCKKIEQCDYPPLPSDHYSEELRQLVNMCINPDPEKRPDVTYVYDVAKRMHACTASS
Casein kinase II subunit alpha (Homo sapiens), sequence (P68400 whole entry, looked up): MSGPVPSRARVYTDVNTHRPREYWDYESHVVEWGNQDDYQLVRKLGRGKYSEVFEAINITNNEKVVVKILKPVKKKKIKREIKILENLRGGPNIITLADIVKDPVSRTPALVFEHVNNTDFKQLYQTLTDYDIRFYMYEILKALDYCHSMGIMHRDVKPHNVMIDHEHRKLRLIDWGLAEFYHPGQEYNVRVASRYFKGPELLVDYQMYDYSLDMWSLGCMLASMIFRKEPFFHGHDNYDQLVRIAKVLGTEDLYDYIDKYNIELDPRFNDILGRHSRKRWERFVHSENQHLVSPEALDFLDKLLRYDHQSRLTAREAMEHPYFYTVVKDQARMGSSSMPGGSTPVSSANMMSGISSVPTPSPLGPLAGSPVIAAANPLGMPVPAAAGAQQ
Serine/threonine-protein kinase Nek6 (Homo sapiens), sequence (Q9HC98 whole entry): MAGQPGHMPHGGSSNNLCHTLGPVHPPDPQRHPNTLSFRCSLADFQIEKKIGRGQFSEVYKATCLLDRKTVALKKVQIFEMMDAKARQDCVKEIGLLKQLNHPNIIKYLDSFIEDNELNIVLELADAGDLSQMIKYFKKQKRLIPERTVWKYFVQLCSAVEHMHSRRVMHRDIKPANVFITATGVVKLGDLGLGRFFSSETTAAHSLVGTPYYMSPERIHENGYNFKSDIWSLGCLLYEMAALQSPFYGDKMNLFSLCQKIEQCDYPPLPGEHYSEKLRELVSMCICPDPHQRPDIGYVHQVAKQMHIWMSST
Sphingosine kinase 1 (Homo sapiens), sequence (Q9NYA1 whole entry): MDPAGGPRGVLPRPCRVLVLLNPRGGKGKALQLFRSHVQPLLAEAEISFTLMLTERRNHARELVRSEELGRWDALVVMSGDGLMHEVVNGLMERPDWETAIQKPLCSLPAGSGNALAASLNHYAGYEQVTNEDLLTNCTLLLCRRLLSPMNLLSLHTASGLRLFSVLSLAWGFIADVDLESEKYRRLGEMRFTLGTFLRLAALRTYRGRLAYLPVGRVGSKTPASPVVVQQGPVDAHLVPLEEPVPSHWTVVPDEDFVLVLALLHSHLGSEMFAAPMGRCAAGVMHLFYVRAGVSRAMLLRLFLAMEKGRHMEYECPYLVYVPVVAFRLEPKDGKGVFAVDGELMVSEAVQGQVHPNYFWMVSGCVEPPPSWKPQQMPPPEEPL

Row | SMILES | inhibition [1] | inhibition [2] | inhibition [3] | inhibition [4] | inhibition [5] | inhibition [6] | inhibition [7] | inhibition [8] | inhibition [9] | inhibition [10] | inhibition [11] | inhibition [12] | inhibition [13] | inhibition [14] | inhibition [15] | inhibition [16] | inhibition [17] | inhibition [18] | inhibition [19] | inhibition [20]
1 | CCS(=O)(=O)c1ccc(OC)c(Nc2ncc(-c3cccc(OC)c3)o2)c1 | 1.37% | 0% | -2% | 5.03% | 29.3% | 5.66% | -4.47% | 3.95% | 1.16% | 0.74% | 4.13% | 0.44% | 1.45% | 2.73% | 2.94% | -1.47% | 0.87% | 2.84% | 2.42% | 4.19%
2 | NS(=O)(=O)c1ccc(Nc2cc(-c3cccc(O)c3)n[nH]2)cc1 | -2.64% | 0.05% | -0.8% | 2.68% | 3.26% | 2.32% | 2.31% | 4.33% | 5.24% | 6.1% | 6.34% | 3.72% | 3.43% | 6.7% | 7.9% | 1.66% | -3.5% | 6.05% | 4.88% | 4.44%
